Results filed as inconclusive are left out. Activity calls are given as the source filed them. Calls come from the whole dose curve; as a rule, active = well fitted curve in the direction sought with a large enough effect; inconclusive = small, poorly fitted or top-dose-only effect, or another doubt; inactive = no such curve, though single readings can be large; an effect the other way counts as inactive or inconclusive.
Key:
[1] = MultiTox-Fluor Cytotoxicity Assay - LYMP1-002 - Dead Cells (AID 960); note: nearly all actives have a fitted effect of over 60% in size
How it was run: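 Dead-cell fluorescence (Ex/Em 485/520) after 16 h compound exposure at 37 C of LYMP1-002 lymphoblastoid cells in complete medium; AC50 by Hill equation, with data scaled between DMSO and 15 uM tetraoctylammonium bromide.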

[2] = MultiTox-Fluor Cytotoxicity Assay - LYMP1-003 - Dead Cells (AID 961); note: nearly all actives have a fitted effect of over 70% in size
How it was run: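 LYMP1-003 human lymphoblastoid cells (2500/well) exposed to compound 16 h at 37 C in complete medium; dead-cell protease read with bis-AAF-R110 fluorescence (Ex/Em 485/520) after 60 min at room temperature. Normalized to DMSO and 15 uM tetraoctylammonium bromide; AC50 from Hill fit.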

[3] = MultiTox-Fluor Cytotoxicity Assay - LYMP1-003 - Live Cells (AID 962);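 note: cytotoxic hits lower the live-cell protease signal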
How it was run: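 Live-cell protease activity (GF-AFC substrate, 405/510 nm, 60 min at room temperature) after 16 h, 37 C compound exposure of human lymphoblastoid LYMP1-003 cells; concentration-response fitted to the Hill equation for AC50.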

[4] = Cell Viability - LYMP1-003 - Assay at 24 hr (AID 963)
How it was run: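 Concentration-response qHTS: ATP loss measured by CellTiter-Glo luminescence after 24 h compound exposure at 37 C. Cells were LYMP1-003 human lymphoblastoid, 2500 per well. AC50 derived via standard Hill equation modeling.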

[5] = Cell Viability - LYMP1-003 - Assay at 40 hr (AID 964); note: series mostly up to about 92 µM; nearly all actives have a fitted effect of over 60% in size
How it was run: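 Viability is taken as cellular ATP, read by CellTiter-Glo luminescence after 40 h of compound exposure at 37 C. Cells: human lymphoblastoid line LYMP1-003 at 2500/well; AC50 values derived by Hill-equation fitting of concentration-response data.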

[6] = Cell Viability - LYMP2-003 (AID 965);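 note: cells exposed to compounds for 24 h before reading; nearly all actives have a fitted effect of over 50% in size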
How it was run: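 Seed 2500 lymphoblastoid cells/well; incubate 5 hr, 37 C; add compounds; incubate 24 hr, 37 C; add CellTiter-Glo, 30 min RT; read luminescence. AC50 from Hill fit.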

[7] = Cell Viability - LYMP2-004 (AID 966); note: nearly all actives have a fitted effect of over 65% in size
How it was run: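 AC50 values come from Hill modelling of concentration-dependent loss of intracellular ATP, measured by CellTiter-Glo luminescence. Human LYMP2-004 lymphoblastoid cells (2500/well) were exposed to compound for 24 h at 37 C.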

[8] = Cell Viability - LYMP2-005 (AID 967); note: series mostly up to about 92 µM
How it was run: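 Acute cytotoxicity is scored as a concentration-dependent drop in intracellular ATP in human lymphoblastoid LYMP2-005 cells after 24 h compound treatment. ATP is quantified by luciferase luminescence, and AC50 is derived by Hill-equation modelling.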

[9] = Cell Viability - LYMP2-009 (AID 968); note: series mostly up to about 92 µM; nearly all actives have a fitted effect of over 55% in size
[10] = Cell Viability - LYMP2-011 (AID 969); note: nearly all actives have a fitted effect of over 60% in size
How it was run: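 Cytotoxicity qHTS with ATP content as read-out: lymphoblastoid cells (2500/well) exposed to compound for 24 h at 37 C, then luciferase luminescence measured. Concentration-response data fitted with the standard Hill equation to give AC50.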

[11] = Cell Viability - LYMP2-015 (AID 971); note: nearly all actives have a fitted effect of over 55% in size
How it was run: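 Cytotoxicity readout: decrease in intracellular ATP (CellTiter-Glo luminescence) in 2500 LYMP2-015 lymphoblastoid cells/well after 24 h compound exposure at 37 C. Concentration-response data fitted with the standard Hill equation to give AC50.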

[12] = Cell Viability - LYMP2-017 (AID 972); note: series mostly up to about 92 µM; nearly all actives have a fitted effect of over 55% in size
How it was run: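 CellTiter-Glo luminescence (cellular ATP, 30 min RT) measured cytotoxicity after 24 hr compound treatment at 37 C. Cells were a human lymphoblastoid line, LYMP2-017, plated at 2500/well and incubated 5 hr first; concentration-response fitted with Hill equation for AC50.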

[13] = Cell Viability - LYMP2-019 (AID 973); note: nearly all actives have a fitted effect of over 55% in size
How it was run: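 AC50 values come from Hill-equation fits of luminescent intracellular ATP (CellTiter-Glo, 30 min, room temperature) following 24 h compound exposure at 37 C. Cells: LYMP2-019 lymphoblastoid line, 2500 per well, in complete culture medium.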

[14] = Cell Viability - LYMP2-021 (AID 974); note: nearly all actives have a fitted effect of over 55% in size
How it was run: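 AC50 values come from Hill-equation fits to CellTiter-Glo luminescence (ATP content), read after 24 hour compound exposure at 37 C of 2500 LYMP2-021 lymphoblastoid cells/well; tetraoctylammonium bromide as positive control.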

[15] = Cell Viability - LYMP2-023 (AID 975)
How it was run: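 Intracellular ATP, read by CellTiter-Glo luminescence, reports viability after 24 hr compound exposure at 37 C. 2500 lymphoblastoid cells/well (LYMP2-023) seeded 5 hr beforehand; Hill fits give AC50; positive control tetraoctylammonium bromide.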

[16] = Cell Viability - LYMP2-025 (AID 976); note: series mostly up to about 92 µM
How it was run: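 Cytotoxicity read as loss of intracellular ATP (luciferase luminescence) after 24 h compound treatment at 37 C. Uses LYMP2-025 lymphoblastoid cells in 1536-well format; Hill-equation modelling gives AC50; tetraoctylammonium bromide as positive control.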

[17] = Cell Viability - LYMP2-002 (AID 977); note: series mostly up to about 92 µM
How it was run: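 Human lymphoblastoid cells, 2500/well, complete medium; 5 h 37 C settle; compound 24 h 37 C; CellTiter-Glo, 30 min RT; luminescence. Decrease in ATP = cytotoxicity; AC50 via Hill equation.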

[18] = Cell Viability - LYMP2-006 (AID 978); note: series mostly up to about 92 µM; nearly all actives have a fitted effect of over 60% in size
How it was run: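 Cells are seeded at 2500 per well and rested 5 hr at 37 C. Compounds are added across a concentration series for 24 hr at 37 C, after which ATP is quantified by luciferase luminescence.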

[19] = Cell Viability - LYMP2-008 (AID 980); note: nearly all actives have a fitted effect of over 60% in size
How it was run: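 Cytotoxicity determined from ATP-dependent luciferase luminescence (CellTiter-Glo) following 24 h compound exposure of human lymphoblastoid LYMP2-008 cells at 37 C. Concentration-response data fitted to the Hill equation to give AC50.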

[20] = Cell Viability - LYMP2-012 (AID 982)

Measured: Potency

C/C=C/c1ccc2c(c1)OCO2
inactive: [1] | [2] | [3] | [4] | [5] | [6] | [7] | [8] | [9] | [10] | [11] | [12] | [13] | [14] | [15] | [16] | [17] | [18] | [19] | [20]

C=CCc1ccc2c(c1)OCO2
inactive: [1] | [2] | [3] | [4] | [5] | [6] | [7] | [8] | [9] | [10] | [11] | [12] | [13] | [14] | [15] | [16] | [17] | [18] | [19] | [20]

Reference: PubChem BioAssay (NCATS)
